The record followed here is PubChem BioAssay (NCATS).

The target in test [1] is Calcium and integrin-binding protein 1 (Homo sapiens) (UniProt Q99828). The experiment in a line: Primary qHTS for Identification of Calcium Integrin Binding Protein 1 (CIB1) Competitor (AID 1508620).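 Also: GST tagged CIB1 binding a fluorescein labelled alphaIIb integrin peptide tracer; top concentration of the series differs between compounds.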 The gist of the method:
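Fluorescence polarization competition: GST-tagged CIB1 (1 uM final) preincubated with compound 15 min at room temperature, then FITC-labelled alphaIIb peptide (100 nM final) added. After 15 min at room temperature, polarization read at Ex 480/Em 540.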
On the technique in general: In qHTS, concentration-response curves come from the screen itself.

Test [2] in a line: Primary qHTS for inhibitors of nuclear receptor binding SET domain protein 2 (NSD2) in an isogenic RCH-ACV NSD2 p.E1099K mutant (9B) (AID 1645876). Also: nearly all actives have a fitted effect of over 70% in size. Also: potency is read from the fitted curve at half-maximal effect.

Inconclusive results are not listed. A call without a number means that no potency is given here. Activity calls are given as the source filed them. Calls follow the shape of the dose curve; as a rule, active = well fitted inhibition curve with a large enough effect; inconclusive = small, poorly fitted or top-dose-only effect; inactive = flat fitted curve, though single readings scatter.

Sequence of Calcium and integrin-binding protein 1 (Homo sapiens) (Q99828 whole entry, looked up): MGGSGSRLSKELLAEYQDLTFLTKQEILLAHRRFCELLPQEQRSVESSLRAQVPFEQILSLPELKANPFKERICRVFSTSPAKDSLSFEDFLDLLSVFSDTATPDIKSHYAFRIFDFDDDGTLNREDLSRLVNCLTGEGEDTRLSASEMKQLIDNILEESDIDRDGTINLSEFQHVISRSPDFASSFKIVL

Consider `C/C(=C\CCC(C)CCO)C(=O)OC1(C)CCC2C(C(=O)O)=COC(OC3OC(CO)C(O)C(O)C3O)C21` (stereo unspecified), for which the Potency entry in test [1] and in test [2] was “inactive” in each case.

In the case of `C[C@]12C[C@@H](O)[C@@H]3C[C@@]1(O[C@@H]1O[C@H](CO)[C@@H](O)[C@H](O)[C@H]1O)[C@]3(COC(=O)c1ccccc1)C(=O)O2`, the Potency result in test [1] and in test [2] was “inactive” in each case.

Regarding `C[C@@H]1O[C@@H](O[C@H]2[C@@H]3C=CO[C@@H](O[C@@H]4O[C@H](CO)[C@@H](O)[C@H](O)[C@H]4O)[C@@H]3[C@@]3(CO)O[C@@H]23)[C@H](OC(=O)/C=C/c2ccccc2)[C@H](O)[C@H]1O`, the Potency result in test [1] and in test [2] was “inactive” in each case.

As for `CO[C@@H](C)Cn1c(=O)n(C)c2cnc3ccc(-c4cncc(C(C)(C)O)c4)cc3c21`, the Potency entry in test [1] was “inactive”. For the same compound, the Potency in test [2] is 0.166 µM (active).

Regarding `CC(=O)O[C@@H]1[C@@H](O)[C@H](C)O[C@@H](O[C@H]2[C@@H]3C=CO[C@@H](O[C@@H]4O[C@H](CO)[C@@H](O)[C@H](O)[C@H]4O)[C@@H]3[C@@]3(CO)O[C@@H]23)[C@@H]1OC(=O)/C=C/c1ccccc1`, the Potency entry in test [1] and in test [2] was “inactive” in each case.

`COc1cc(/C=C/C=O)cc(OC)c1O[C@@H]1O[C@H](CO)[C@@H](O)[C@H](O)[C@H]1O`: the Potency entry in test [1] and in test [2] was “inactive” throughout.

Regarding `CCCCC1CCN(CCCC(=O)c2ccccc2C)CC1`, the Potency entry in test [1] is “inactive”. The Potency in test [2] is 20.5 µM (active).

As to `C=C(C(=O)O)C1CCC2(C)CCC(O)C(C)(O)C2C1` (stereo unspecified), the Potency result in test [1] and in test [2] was “inactive” each time.

Consider `COC(=O)Cc1cc2c(c([N+](=O)[O-])c1)N(C(=O)CC[C@H](N)C(=O)O)CC2`, for which the Potency entry in test [1] and in test [2] was “inactive” each time.

Regarding `CC1CC(C(O)C(C)(C)O)OC2CC3(C)C4(C)CCC5C(C)(C)C(=O)CCC5(C)C4CCC3(O)C12O` (stereo unspecified), the Potency result in test [1] and in test [2] was “inactive” each time.

Regarding `CC1(C)CCC[C@@]2(C)C1[C@H](OC(=O)/C=C/C=C/C(=O)O)C=C1COC(=O)[C@@]12O` (stereo partly specified), the Potency entry in test [1] and in test [2] was “inactive” each time.

With `CCC(=O)O[C@H]1C(C)(C)[C@H]([C@@H](O)C(=O)OC)[C@]2(C)C(=O)[C@@]1(O)[C@H]1O[C@]13C1CC(=O)O[C@@H](c4ccoc4)[C@]1(C)CCC32` (stereo partly specified), the Potency entry in test [1] and in test [2] was “inactive” in each case.

Consider `C=C[C@H]1[C@H](O[C@@H]2O[C@H](CO)[C@@H](O)[C@H](O)[C@H]2O)OC=C(C(=O)OC)[C@H]1C/C=C(/C=O)[C@@H]1C(C(=O)OC)=CO[C@@H](O[C@@H]2O[C@H](CO)[C@@H](O)[C@H](O)[C@H]2O)[C@@H]1C=C`, for which the Potency entry in test [1] and in test [2] was “inactive” each time.

Regarding `C=C(C(=O)O)C1CCC2(C)CCC(O)C(=C)C2C1` (stereo unspecified), the Potency result in test [1] and in test [2] was “inactive” in each case.

`COC(=O)[C@@H](O)[C@H]1[C@@]2(C)CC3(O)[C@@H](C(=O)[C@H]2O)[C@]24O[C@]25CC(=O)O[C@@H](c2ccoc2)[C@]5(C)CCC4[C@]13C` (stereo partly specified): the Potency result in test [1] and in test [2] was “inactive” throughout.

With `O=C(O)c1cc(I)ccc1NC(=O)[C@H](Cc1ccccc1)NCc1ccccc1`, the Potency result in test [1] and in test [2] was “inactive” each time.

Consider `CC1=C(COC2OC(CO)C(O)C(O)C2O)C(C(CO)C(=O)O)CC1` (stereo unspecified), for which the Potency entry in test [1] and in test [2] was “inactive” throughout.

Regarding `CNC12CC3C[C@@](C)(C1)C[C@](C)(C3)C2`, the Potency entry in test [1] and in test [2] was “inactive” in each case.

Consider `CC1(C)C2CC(OC3OC(COC4OCC(O)(CO)C4O)C(O)C(O)C3O)C1(C)CC2O` (stereo unspecified), for which the Potency entry in test [1] and in test [2] was “inactive” each time.

For `C[S+](CC[C@H](N)C(=O)[O-])C[C@H]1O[C@@H](n2cnc3c(N)ncnc32)[C@H](O)[C@@H]1O` (stereo partly specified), the Potency entry in test [1] and in test [2] was “inactive” in each case.

As for `COC(=O)C1=CO[C@@H](O[C@@H]2O[C@H](CO)[C@@H](O)[C@H](O)[C@H]2O)[C@@H]2[C@@](C)(O)[C@@H](OC(=O)/C=C/c3ccc(O)cc3)C[C@]12O`, the Potency entry in test [1] and in test [2] was “inactive” each time.

As to `CC(=O)OC1C[C@]2(C)C(O)CC(C)=C[C@H](OC(=O)c3ccc(O)cc3)C2[C@]1(O)C(C)C` (stereo partly specified), the Potency result in test [1] and in test [2] was “inactive” in each case.

On to `C=C(C)C1CCC2(C(=O)O[C@@H]3O[C@H](CO[C@@H]4O[C@H](CO)[C@@H](O)[C@H](O)[C@H]4O)[C@@H](O)[C@H](O[C@@H]4O[C@@H](C)[C@H](O)[C@@H](O)[C@H]4O)[C@H]3O)CCC3(C(=O)O)C(CCC4C5(C)CCC(O)C(C)(C)C5CCC43C)C12` (stereo partly specified), for which the Potency result in test [1] is “inactive”. Also, the outcome in test [2] was “inactive [at 9.23 µM]”.

As to `CC1=CCC(C(C)(C)O[C@@H]2O[C@H](CO[C@@H]3O[C@@H](C)[C@H](O)[C@@H](O)[C@H]3O)[C@@H](O)[C@H](O)[C@H]2O)CC1` (stereo partly specified), the Potency entry in test [1] and in test [2] was “inactive” each time.

`OC[C@H]1O[C@@H](Oc2ccccc2)[C@H](O)[C@@H](O)[C@@H]1O`: the Potency entry in test [1] and in test [2] was “inactive” each time.

Consider `O=S(=O)(c1ccc(S(=O)(=O)n2cnc3ccccc32)cc1)N1CCCCCC1`, for which the Potency result in test [1] and in test [2] was “inactive” each time.

Consider `C=C[C@]1(C)C[C@H](O)[C@@H]2[C@H](OC(=O)[C@@H]2C)C1/C(C)=C/O[C@@H]1O[C@H](CO)[C@@H](O)[C@H](O)[C@H]1O` (stereo partly specified), for which the Potency result in test [1] and in test [2] was “inactive” throughout.

For `N#C[C@@H]1C[C@H](F)CN1C(=O)CNC1[C@H]2CN(C(=O)c3ccc(F)cc3)C[C@@H]12` (stereo partly specified), the Potency entry in test [1] and in test [2] was “inactive” throughout.
